# According to PubChem BioAssay AID686978 (National Center for Advancing Translational Sciences (NCATS), 2013):
# Screen size: about 420,000 compounds; about 64,000 (15%) were called active. Another 27% or so got no clear call; they are omitted. The list is a sample of the results. Values without a mark were called inactive. Calls follow the shape of the dose curve; as a rule, active = well fitted inhibition curve with a large enough effect; inconclusive = small, poorly fitted or top-dose-only effect; inactive = flat fitted curve, though single readings scatter.
# Assay: qHTS for Inhibitors of human tyrosyl-DNA phosphodiesterase 1 (TDP1): qHTS in cells in absence of CPT; also: nearly all actives have a fitted effect of over 55% in size
# Settings: DT40 Tdp1-/- hTDP1 cells, no CPT, ATP luminescence, 48 h; activity change, negative = growth inhibition: at 46.2 µM (top of the series)
# Outline: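 Chicken DT40 Tdp1-/- cells complemented with human TDP1, screened without camptothecin (DMSO vehicle only), 400 cells/well. Compounds pin-transferred, cells incubated at 37 °C for at least 48 hr. Growth read as ATP-dependent luminescence (CellTiter-Glo, 30 min at RT).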
# % is scaled to controls: 0 for no effect and ±100 for the full control effect; potency is read from the fitted curve at half-maximal effect.
SMILES,"activity change, negative = growth inhibition",Potency
CC1CCCCN1CCCNc1ccc(C(CC(N)=O)NC(=O)c2ccccc2)cc1[N+](=O)[O-] (stereo not given),1.22%,
COCCSc1nnc(NC(=O)CCS(=O)(=O)Cc2ccccc2)s1,-12.4%,
O=C(CSc1nnc(-c2cccnc2)n1CCc1ccccc1)NCc1ccccc1,-0.184%,
CSc1nc(-c2ccco2)nn1C(=O)c1ccccc1Cl,-11.7%,
CCOC(=O)c1ccc(NC(=O)Cn2c(=O)cc(C)c3c(C)nn(-c4cccc(F)c4)c32)cc1,,18.4 µM (active)
O=C(O)/C=C/c1ccc(OCCCF)cc1,7.32%,
O=C(CSc1nnc(-c2ccncc2)n1C1CCCCC1)Nc1ccccc1,,inactive
O=C(NC1CC1)c1ccc(-c2ccccc2)cc1,,11.6 µM (active)
Cc1ccccc1Nc1nn2c(=O)c3ccc(C(=O)NCCc4ccc(Cl)cc4)cc3nc2s1,,14.6 µM (active)
Cc1cc(NC(=O)/C=C/C(=O)N(c2ccccc2C)C(C(=O)NC2CCCC2)c2ccc(F)cc2)no1 (stereo not given),,23.1 µM (active)
CCOC(=O)CSc1nncc2ccc(OC)c(OC)c12,-14.7%,
O=C(CSc1ccccc1)Nc1nnc(/C=C/c2ccccc2)s1,-20.1%,
O=C(COC(=O)CC1CC2CCC1C2)NC(=O)NC1CCCC1 (stereo not given),-2.02%,
Cc1ccc(OCC(=O)NCCCNC(=O)c2cccnc2)cc1C,-16.4%,
CC(NC(=O)c1ccc(S(=O)(=O)Nc2ccccc2)cc1)c1ccc(S(N)(=O)=O)cc1 (stereo not given),3.6%,
COc1ccccc1CNc1nc2ccc(Cl)cc2n2cnnc12,-14.6%,
COc1c(C)cc(C(=O)C2CCCN(S(=O)(=O)c3c(C)noc3C)C2)cc1C (stereo not given),,16.4 µM (active)
Cc1ccc(SCC(=O)c2cc(C)c(OC(=S)N(C)C)c(C)c2)cc1,,18.4 µM (active)
CC(Sc1ncnc2c1cnn2-c1ccccc1)C(=O)Nc1ccc(N2CCOCC2)cc1 (stereo not given),-1.88%,
Cc1csc(=Nc2ccccc2)n1CCO,7.06%,
COc1ccc(/C=C2\N=C3CCCN3C2=O)cc1,21.3%,
O=C(NCC(c1ccc(Cl)cc1)N1CCOCC1)c1ccccc1F (stereo not given),,13 µM (active)
CCCc1cc(=O)n2[nH]c(NCc3ccc(CC)cc3)nc2n1,-4.36%,
CCCCCCOC(=O)NCC(O)c1ccccc1 (stereo not given),-20.7%,
CCc1nc2ccc(C(=O)NC3CCN(Cc4ccccc4)CC3)cn2c1N(C)CCN1CCOCC1,-24.4%,

SMILES,"activity change, negative = growth inhibition",Potency
O=C(Nc1ccc(Cl)cc1)c1cnn2c1NC(=C1CC1)C=C2C(F)F,0.994%,
S=c1[nH]nc(-c2cccnc2)n1/N=C/C(Cl)=C\c1ccccc1,,23.1 µM (active)
Cc1ccc(SCc2c(C(=O)N/N=C/C3CC=CCC3)nnn2-c2nonc2N)cc1 (stereo not given),-24.7%,
NC(=O)COC(=O)c1cc(S(=O)(=O)N2CCN(c3ccccc3)CC2)ccc1Cl,-2.99%,
COCCN(CCOC)S(=O)(=O)NC[C@H]1O[C@@H](n2cnc3c(N)ncnc32)[C@H](O)[C@@H]1O,-1.26%,
CCC1CCCCN1C(=O)CSc1nc2c(c(=O)n(C)c(=O)n2C)n1C (stereo not given),-29.5%,
NS(=O)(=O)c1ccc(NS(=O)(=O)/C=C/c2ccccc2)cc1,-16.4%,
Cc1cc(=O)oc2cc(OCC(=O)N3CCN(c4ccc(F)cc4)CC3)c(Cl)cc12,,inactive
NC(=S)N/N=C/c1coc2cc(Cl)ccc2c1=O,-10.4%,
O=c1c(NCc2cccs2)nccn1-c1ccccc1,-12.9%,
Cc1cc(-c2ccc(S(=O)(=O)N3CCc4ccccc4C3)s2)on1,-11.1%,
CSc1nc(O)c(Cc2ccccc2)c(=O)[nH]1,-0.545%,
CN(C)S(=O)(=O)c1cccc(NC(=O)COC(=O)C2(c3ccccc3F)CCCC2)c1,,13 µM (active)
O=C(COC(=O)C1CCN(S(=O)(=O)c2ccc3c(c2)OCCO3)CC1)Nc1ccccc1OC(F)F,-20.5%,
COc1cccc(CN(C)CC2CCCN(CCc3ccc(Cl)cc3)C2)c1OC (stereo not given),,20.6 µM (active)
COc1ccc(C(=O)O/N=C(\N)c2ccccn2)cc1[N+](=O)[O-],-20.5%,
Cc1cc(C)cc(NC(=O)N(C)Cc2ccccc2)c1,-6.83%,
CN(C)S(=O)(=O)c1cccc(C(=O)OCC(=O)N2CCCC2=O)c1,26.4%,
O=C(Cc1ccc(S(=O)(=O)N2CCOCC2)s1)NCCOc1ccccc1F,-16.1%,
Cc1ccc(NC(=O)CN(C)C(=O)c2ccc(Br)o2)cc1,-27.8%,
Cc1ccn(CC(=O)NC2CCCN(Cc3ccccc3F)C2)n1 (stereo not given),-0.51%,
CN(C)S(=O)(=O)c1cc(NC(=O)CN2C(=O)NC3(CCCc4ccccc43)C2=O)ccc1Cl (stereo not given),,14.6 µM (active)
CCOc1ccc(-n2c(SCC(N)=O)nnc2-c2ccco2)cc1,-102%,
CN(C)c1ccc(/C=N/N(Cc2ccccc2)c2ccccc2)cc1,5.64%,
CCOC(=O)C1=NNC2(c3ccc(Cl)cc3)C(=O)N(c3cc(C)cc(C)c3)C(=O)C12 (stereo not given),-6.76%,

SMILES,"activity change, negative = growth inhibition",Potency
O=C(N[C@H]1CC[C@H](CC(=O)N2CCCCC2)O[C@@H]1CO)c1cccc(F)c1,2.47%,
O=C(COC(=O)c1cc([N+](=O)[O-])ccc1NCc1ccccc1)NC1CCCCC1,-26.8%,
O=c1[nH]n2c(-c3ccccc3)nc(O)c2c2ccccc12,-0.971%,
CC(C)CCNC(=O)C1CCC(CNc2c(N3CCC(C)CC3)c(=O)c2=O)CC1 (stereo not given),4.09%,
CCCSC(=S)NC1CCS(=O)(=O)C1 (stereo not given),,20.6 µM (active)
CCOc1ccc(NC(=O)c2c(NC(=O)Cc3ccccc3)sc3c2CCCCC3)cc1,,20.6 µM (active)
CCOC(=O)CC(NC(=O)C1c2ccccc2Oc2ccccc21)c1ccc(C)cc1 (stereo not given),-27.3%,
COc1ccc(-c2[nH]c3c(c2-c2c(-n4cccc4)n(C)c(=O)n(C)c2=O)c(=O)n(C)c(=O)n3C)cc1,-7.33%,
CCCCCn1c(=O)[nH]c2cc(C(=O)Nc3cc(C)cc(C)c3)ccc2c1=O,,4.61 µM (active)
CNC(=O)c1sc(Nc2ccc(OCc3ccccc3)cc2)nc1C,,13 µM (active)
Cc1ccc(C)c(S(=O)(=O)n2nc(C)c(S(=O)(=O)N3CCC(C)CC3)c2C)c1,-22.5%,
CCc1nnc(NC(=O)CCCSc2nc3ccccc3[nH]2)s1,-6.59%,
Cn1c(=O)c(=O)n(C)c2cc(S(=O)(=O)NCCN3CCN(c4ccccc4F)CC3)ccc21,-7.78%,
COc1ccc(CCNC(=O)CN2CCC(n3nnc4cc(F)ccc43)CC2)cc1OC,-21.5%,
O=C(NCc1ccccc1)C1CCCN(c2nc3ccsc3c(=O)s2)C1 (stereo not given),-22.8%,
CC(C)Cn1c(CN(Cc2ccccc2)Cc2ccccc2)nc2c1c(=O)n(C)c(=O)n2C,,14.6 µM (active)
CC12CCC(C(=O)N(NC(=O)c3ccccc3O)C1=O)C2(C)C (stereo not given),,18.4 µM (active)
O=C(NNC(=O)c1csc(-c2cccnc2)n1)Nc1ccc(Cl)cc1,-26.1%,
N#Cc1c(N)sc2c1CCN(C(=O)OCc1ccccc1)C2,-24.9%,
O=C(Nc1ccccc1)N[C@H]1C[C@H](C(=O)O)Nc2cc(Cl)cc(Cl)c21,-8.72%,
O=C(N/N=C/c1cc2c(cc1Br)OCO2)C1COc2ccccc2O1 (stereo not given),-18.1%,
CCOC(=O)c1c(NC(=O)Cc2coc3ccc(CC)cc23)sc2c1CCC2,-69.5%,
CCC(CC)c1nnc(NS(=O)(=O)Cc2ccccc2)s1,-0.792%,
COc1ccc(OCC(=O)NCCc2ccc(S(N)(=O)=O)cc2)cc1,0.22%,
Fc1ccc(CNCc2ccc(Br)cc2)cc1,-29.2%,

SMILES,"activity change, negative = growth inhibition",Potency
CSC1=NCCN1C(=O)Cc1cccc2ccccc12,8.2%,
Cc1ccc(/C=C(\C#N)C(=O)Nc2cccc3ncccc23)o1,,25.9 µM (active)
C=CCOC(=O)C1=C[C@@H](c2ccc3c(c2)OCO3)C[C@@H](OCCCCO)O1,-79.5%,
CCOc1ccc(NC(=S)N2CCC(N(C)CC3CCCO3)CC2)cc1 (stereo not given),1.02%,
O=C(Nc1cccc(F)c1)c1coc(=O)c(Br)c1,,2.31 µM (active)
CC(=O)[C@@]12O[C@@H]1C[C@H]1[C@@H]3CC[C@H]4C[C@@H](O)CC[C@]4(C)[C@H]3CC[C@@]12C,-1.05%,
CC(=O)Oc1ccc(C)cc1N1C(=O)c2ccc(C(=O)O)cc2C1=O,-15.5%,
Cc1nc(C(F)(F)F)ccc1C(=O)N1CCC1(C)C(=O)NS(=O)(=O)c1ccccc1Cl (stereo not given),4.11%,
COc1ccc(Br)cc1CNC(=O)c1cc(=O)[nH]c2ccc(S(=O)(=O)N3CCCC3)cc12,-7.47%,
COc1cc(Cl)c(C)cc1Nc1nnc(-n2nc(C)cc2C)c2ccccc12,-24%,
Cc1ccc(N2CC(C(=O)N3CCC4(CC3)CC(=O)c3ccccc3O4)CC2=O)cc1C (stereo not given),,14.6 µM (active)
CS(=O)(=O)N(CC(=O)Nc1ccc(F)cc1)C1CCCCC1,-1.03%,
CC(=O)Nc1cccc(-c2nc3ccccc3s2)c1C,-5.62%,
CCC(=O)Nc1ccc(C(=O)Nc2cccc(OC)c2)cc1,-22.8%,
CC(C)CNC(=S)NNC(=O)c1nn(C)cc1Cl,-16.3%,
Cc1nn(C)c(C)c1C(C)NC(=O)c1ccc(OC2CCN(Cc3ccccn3)CC2)cc1 (stereo not given),,inactive
COc1ccc(CNC(=O)C(=O)NCC2OCCN2C(=O)c2ccc(OC)cc2)cc1 (stereo not given),-16.3%,
O=C(Nc1ccc(N2CCCC2=O)cc1)c1cncc(Br)c1,-23.8%,
Cc1ccc(-c2cn3cc(C)ccc3n2)cc1,-25.3%,
O=C(Cn1nc(CNc2ccc(Cl)cc2)[n+]2c1CCCCC2)c1ccc(Cl)cc1,,23.1 µM (active)
CCn1c(NCCc2ccc(OC)c(OC)c2)nc2c1c(=O)n(C)c(=O)n2C,,7.31 µM (active)
O=C(CNC(c1ccccc1)c1ccccc1)Nc1ccc(F)cc1,-23.5%,
COc1ccc(OC)c(C2N(c3ccccn3)C(=O)C3CCCN32)c1 (stereo not given),-5.04%,
COC(=O)c1ccc2c(c1)S(=O)(=O)NC2C (stereo not given),4.44%,
NC(=O)C[C@@H]1NC(=O)CNC(=O)c2cc([N+](=O)[O-])cc(I)c2NCCC(C(N)=O)NC1=O (stereo not given in full),18.2%,
